# High-throughput results: PubChem, National Center for Advancing Translational Sciences (NCATS)
# Nrf2 inh: Nrf2 pathway inhibition; A549 ARE-Fluc reporter, luciferase luminescence, 18-24 h; Potency, µM (highest dose often 46 µM), for the others: at the highest dose activity change, negative = inhibition, hits mostly inhibitors; hit rate 2.1% among 360,000; further: on the % scale 0 is the no-effect control and ±100 the full control effect; nearly all actives have a fitted effect of over 60% in size
#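 Cells were seeded and rested 2 h, then exposed to compounds for 18-24 h. CellTiter-Fluor was read first as a viability measure. BugLite was added 15 min before the final luminescent read of ARE-luciferase activity in A549 cells.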
# ELG1 repair inh: ELG1-dependent DNA repair inhibition; HEK293T ELG1-luciferase reporter, luminescence, 16 h; DNA damage induced by 5-fluorouridine; Potency, µM (series often up to 46.1 µM), for the others: at the top dose activity change, negative = inhibition, usual class: inhibitors; hit rate 2.3% among 330,000; AID 504467; further: on the % scale 0 is the no-effect control and ±100 the full control effect; nearly all actives have a fitted effect of over 55% in size
#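 Reporter activity after DNA damage by 5-fluorouridine is monitored. Compound-treated cells incubate 16 hr at 37 °C, then ONE-Glo is added for 30 min before luminescence reading.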
# Nrf2 ARE act: Nrf2 pathway activation; AREc32 ARE-luciferase reporter (MCF7-derived line), luminescence, 24 h; Potency, µM (series often up to 46.1 µM), for the others: at the top dose activation, usual class: activators; hit rate 0.31% among 410,000; further: % of control where 0% means no effect; nearly all actives have a fitted effect of over 65% in size
#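 Cells of the AREc32 ARE-luciferase line are plated in OPTI-MEM containing 5% FBS and left overnight at 37 deg C. Compounds are pinned in, incubation continues 24 hr, and firefly luciferase signal is then measured.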
# A549 viability: kills or reduces viability of A549 cells in Nrf2 counter-screen; AID 504648; Potency, µM (highest dose often 46 µM), for the others: at the highest dose activity change, negative = cytotoxicity, usual class: inhibitors; A549 ARE-Fluc cells, CellTiter-Fluor viability, 18-24 h; hit rate 0.16% among 390,000; further: on the % scale 0 is the no-effect control and ±100 the full control effect
#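 Cytotoxicity counterscreen: CellTiter-Fluor fluorescence was measured in A549 ARE_Fluc cells after 18-24 h of compound exposure in a concentration series. The subsequent BugLite luminescent read reports ARE-luciferase activity.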
# The depositor's hits bear a star; ? = inconclusive; · = not tested or not shown; ! = not active in a repeat; [ ] = remark or other dose. Most compounds without a hit are left out; they make up all but 3.7% or so of the library. The call rests on the fitted dose curve; in most records, active means well fitted curve in the direction sought with a large enough effect; inconclusive means small, poorly fitted or top-dose-only effect, or another doubt; inactive means no such curve, though single readings can be large; an effect the other way counts as inactive or inconclusive. Potency means the concentration at half of the fitted maximal effect.
SMILES,Nrf2 inh,ELG1 repair inh,Nrf2 ARE act,A549 viability
CC(C)CC(=O)NC(NC(=S)Nc1ccccc1)C(Cl)(Cl)Cl (stereo not given),-9%,-16%,-1%,1%
COC(=O)c1c(N)nc(C)n1-c1ccc(OC)cc1,-3%,-2%,0%,4%
CCCCC(=O)Nc1ccc(C)c(S(=O)(=O)N2CCCCCC2)c1,16µM*,-10%,5%,?
Cc1ccc(C)c(NC(=O)Cc2ccc(S(=O)(=O)N3CCCCC3)s2)c1,1%,-15%,0%,-3%
O=C(c1ccc(S(=O)(=O)c2ccccc2Cl)c([N+](=O)[O-])c1)N1CCN(Cc2ccccc2)CC1,18µM*,23µM*,19%,?
CCCS(=O)(=O)c1nc(S(=O)(=O)c2ccc(C)cc2)c(NCC(C)C)s1,-13%,·,3%,11%
COc1cccc(NC(=O)/C(C#N)=C/c2c(C)n(Cc3ccccc3)c3ccccc23)c1,12µM*,·,0%,-19%
CCCCCn1c(N2CCN(c3cccc(Cl)c3)CC2)nc2c1c(=O)[nH]c(=O)n2C,?,23µM*,1%,-9%
O=c1oc2ccccc2c(Nc2ccc(Cl)cc2)c1[N+](=O)[O-],16µM*,?,14%,-4%
Cc1cccc(OCC(=O)NCC(=O)N/N=C/c2cc(Br)ccc2OCc2ccccc2)c1,1%,26µM*,0%,-2%
CS(=O)(=O)c1ccc(C(=O)OCC(=O)N2CCCC2)cc1[N+](=O)[O-],-10%,·,·,-5%
CCOc1ccc(C(=O)c2cn(Cc3ccc(Cl)cc3)c3cc(OC)c(OC)cc3c2=O)cc1,?,·,0%,15µM*
CCNC(=S)/N=C(/Nc1ccc(OC)cc1)Nc1nc(C)cc(C)n1,0%,-6%,-1%,-4%
CCCCN1C(C(=O)c2ccccc2)=C(OC(C)=O)c2ccccc2S1(=O)=O,8.2µM*,·,-3%,?
CCOc1ccc2[nH]c(=O)c(CN(Cc3nnnn3Cc3ccco3)C3CCCCC3)cc2c1,-2%,10µM*,0%,-11%
Cc1ccccc1N(C)C1=N[S+](=O)([O-])c2ccccc21,-2%,·,·,1%
CCOc1ncccc1C(=O)Nc1ccc(OC)c(S(=O)(=O)N2CCCCC2)c1,-19%,?,0%,-12%
O=C(NCCc1nc2ccccc2n1Cc1ccccc1F)c1ccc(F)cc1,23µM*,·,4%,?
CN(C)c1ccc(C(C(=O)NCC2CCCO2)N(C(=O)c2snc(C(N)=O)c2N)c2ccc3c(c2)OCO3)cc1 (stereo not given),-12%,21µM*,0%,-6%
COc1ccc(Nc2ncnc3ccccc23)cc1,4%,-5%,1%,-1%
CN(C)S(=O)(=O)c1ccc2[nH]cc(/C=C/c3nc4ccccc4c(=O)n3-c3ccccc3)c2c1,10µM*,?,0%,1%[1.84 µM]
CCNc1nc(NCC)nc(OCCNS(=O)(=O)c2cc(C)ccc2C)n1,4%,?,0%,-5%
Cc1noc(C)c1S(=O)(=O)N(C)C[C@H]1Oc2c(NC(=O)Nc3ccc(C(F)(F)F)cc3)cccc2C(=O)N([C@H](C)CO)C[C@@H]1C,21µM*,?,9%,-20%
COc1ccc(S(=O)(=O)c2c(Nc3ccccc3F)sc(C(=O)c3cccc(OC)c3)c2N)cc1,·,·,2%,-12%
Cc1noc(C)c1-c1ccc2ncnc(NCc3ccc(-c4ccccc4)cc3)c2c1,12µM*,·,·,-12%
SMILES,Nrf2 inh,ELG1 repair inh,Nrf2 ARE act,A549 viability
CC(=O)Nc1ccc(NC(=O)c2oc3c(c2C)-c2nn(Cc4ccccc4Cl)cc2CC3)cc1,5%,·,-1%,1%
Cc1ccc(/C(C#N)=C\c2ccc(N3CCOCC3)o2)cc1,?,?,?,1%
C=CCn1c(=NC(=O)c2ccc(S(=O)(=O)N3CCc4ccccc4C3)cc2)sc2cc(S(N)(=O)=O)ccc21,?,-4%,-2%,-2%
Clc1ccc(-c2c[n+](Cc3ccc(Cl)c(Cl)c3)c3n2CCC3)cc1,·,-13%,·,·
C/C(=N\Nc1ccc([N+](=O)[O-])cc1[N+](=O)[O-])c1ccc(-n2nncc2C(C)(C)C)cc1,?,10µM*,4%,-21%
COc1c(O)cccc1/C=N/NC(=O)Cn1ccnc1C,-1%,23µM*,-1%,1%
Cc1nc(-c2ccc(F)cc2)c(CC(=O)NCC(=O)Nc2ccc(F)c(F)c2)s1,-4%,-7%,3%,-2%
COc1ccc(C2c3[nH]c4ccccc4c3CCN2Cc2cccn2-c2ncccn2)cc1C (stereo not given),22%,21µM*,10%,-25%
COc1cc(N(C)C)ccc1C=c1c2ccccc2n2c1cc(-c1ccccc1)[n+]2C,15µM*,·,6%,?
O=C(NC(=S)N1CCOCC1)c1cn(-c2ccccc2)nc1-c1ccccc1,-25%,18µM*,4%,-1%
O=c1[nH]nc(-c2ccc(NCCO)c([N+](=O)[O-])c2)c2ccccc12,?,0%,3%,-13%
CCN(C[C@H]1N[C@@](C)(C(=O)OC)[C@H]2C(=O)N(C)C(=O)[C@@H]12)C(=O)Nc1ccc(C(F)(F)F)cc1,-1%,18%,-1%,4%
CC(=O)Nc1ccc(NC2=Nc3ccccc3N3C2=Nc2c(c(C)nn2-c2ccccc2)C3c2ccccc2)cc1 (stereo not given),?,2.8µM*,0%,-4%
CCC(=O)N1c2ccccc2CC1C(=O)NCCc1ccc(OC)c(OC)c1 (stereo not given),·,·,4%,0%
CC(=O)NC(c1ccccc1)c1cc([N+](=O)[O-])c2cccnc2c1O (stereo not given),15µM*,?,-1%,?
Cn1c(CO)c(-c2ccccc2)c2cc([N+](=O)[O-])ccc21,?,-26%,3%,-8%
COc1ccc(-c2nc3c(c(=O)[nH]c(=O)n3Cc3ccccc3)n2Cc2ccccc2)cc1,15µM*,8.2µM*,0%,-15%
O=C(Nc1cccc(S(=O)(=O)N2CCCCC2)c1)c1cc(=O)[nH]c2ccccc12,-17%,26µM*,0%,0%
COc1ccc(CN(C)C(=O)CCc2ccc(S(=O)(=O)N3CCCCCC3)cc2)c(OC)c1,?,?,1%,-19%
O=C(CC1SC(N2CCCCC2)=NC1=O)Nc1cccc(C(F)(F)F)c1 (stereo not given),21µM*,-2%,2%,-11%
O=C(NC1CCCCC1)c1ccc2ccccc2c1,·,·,4%,·
Cc1[nH]c2ccccc2c1SCC(=O)O,-6%,-13%,2%,-6%
O=C1c2ccccc2C(=O)N1CCSC(=S)N1CCOCC1,?,?,0%,0%
COc1ccc(CCNC(=O)C(=O)NCC(c2ccco2)S(=O)(=O)c2cccs2)cc1 (stereo not given),·,·,5%,11%
O=C1CCCC2=C1C1c3ccccc3C(=O)N1c1ccc(C(=O)c3ccccc3)cc1N2 (stereo not given),?,16µM*,7%,-19%
COc1cc(NC(=O)COC(=O)c2ccc(C)c(S(=O)(=O)N3CCCCC3)c2)c(C)cc1[N+](=O)[O-],-27%,8.2µM*,3%,-7%
CCN=c1scc(C)n1/N=C/c1cc(Br)c(O)c(OC)c1,5%,5.8µM*,4%,?
